What was measured:
Assay in all cases: PBM binding z-score (relative to random genomic background probes); higher = stronger binding; sequences stand for … in GC…GCGATTGACAGCGTAGAATGAAGG
[1] = test system: FXR:RXRa (NR concentration 270 nM, RXRa partner concentration 90 nM)
How it was run: (§1)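 Binding z-scores take random background probes as their reference. They come from custom Agilent 4×180K protein-binding microarrays incubated 1 h with ligand-free nuclear receptor dimers, with antibodies against each partner (one per run) detecting binding. Scanned fluorescence was regression-normalized.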

[2] = test system: LXRa:RXRa (NR concentration 270 nM, RXRa partner concentration 90 nM)
How it was run: as §1

[3] = test system: LXRa homodimer (NR concentration 270 nM)
How it was run: as §1

[4] = test system: LXRb:RXRa (NR concentration 270 nM, RXRa partner concentration 90 nM)
How it was run: as §1

[5] = test system: LXRb homodimer (NR concentration 270 nM)
How it was run: as §1

[6] = test system: PPARa:RXRa (NR concentration 270 nM, RXRa partner concentration 90 nM)
How it was run: as §1

[7] = test system: PPARg:RXRa (NR concentration 180 nM, RXRa partner concentration 90 nM)
How it was run: as §1

[8] = test system: PPARg:RXRa 270nM:90nM, anti-RXR (NR concentration 270 nM, RXRa partner concentration 90 nM)
How it was run: as §1

[9] = test system: PPARg:RXRa 30nM:10nM, anti-RXR (NR concentration 30 nM, RXRa partner concentration 10 nM)
How it was run: as §1

[10] = test system: PPARg:RXRa 90nM:30nM, anti-RXR (NR concentration 90 nM, RXRa partner concentration 30 nM)
How it was run: as §1

[11] = test system: PPARg:RXRa DBDmut IVT, anti-RXR (DBD mutation: RXRa K156A/R161A, NR concentration 270 nM, RXRa partner concentration 90 nM)
How it was run: as §1

[12] = test system: PPARg:RXRa IVT, anti-PPARg (NR concentration 270 nM, RXRa partner concentration 90 nM)
How it was run: as §1

[13] = test system: PPARg DBDmut:RXRa IVT, anti-PPARg (DBD mutation: PPARg1 K132A/R137A, NR concentration 270 nM, RXRa partner concentration 90 nM)
How it was run: as §1

[14] = test system: PPARg DBDmut IVT, anti-PPARg (DBD mutation: PPARg1 K132A/R137A, NR concentration 270 nM)
How it was run: as §1

[15] = test system: PPARg homodimer (NR concentration 180 nM)
How it was run: as §1

[16] = test system: PXR:RXRa (NR concentration 270 nM, RXRa partner concentration 90 nM)
How it was run: as §1

[17] = test system: PXR homodimer (NR concentration 270 nM)
How it was run: as §1

[18] = test system: RARa:RXR (NR concentration 270 nM, RXRa partner concentration 90 nM)
How it was run: as §1

[19] = test system: RARa homodimer (NR concentration 270 nM)
How it was run: as §1

[20] = test system: RARb:RXRa (NR concentration 270 nM, RXRa partner concentration 90 nM)
How it was run: as §1

| Sequence | PBM binding z-score [1] | PBM binding z-score [2] | PBM binding z-score [3] | PBM binding z-score [4] | PBM binding z-score [5] | PBM binding z-score [6] | PBM binding z-score [7] | PBM binding z-score [8] | PBM binding z-score [9] | PBM binding z-score [10] | PBM binding z-score [11] | PBM binding z-score [12] | PBM binding z-score [13] | PBM binding z-score [14] | PBM binding z-score [15] | PBM binding z-score [16] | PBM binding z-score [17] | PBM binding z-score [18] | PBM binding z-score [19] | PBM binding z-score [20] |
| --- | --- | --- | --- | --- | --- | --- | --- | --- | --- | --- | --- | --- | --- | --- | --- | --- | --- | --- | --- | --- |
| TCTTGTAGATCAAGCAGGTAAAGAAAGCCTGAGT | 0.242 | 0.228 | -0.344 | 0.219 | -0.624 | 0.499 | -0.39 | 0.967 | 2.41 | 1.62 | 1.45 | 0.35 | 0.0649 | 0.0829 | 0.161 | 0.0667 | 0.176 | 0.203 | -0.0123 | -0.301 |
| ATCGAAAGGTTGTGAGGTGAGTATACAGAAAGGC | 0.714 | 0.605 | -0.189 | 0.771 | 0.139 | 1.68 | 0.892 | 0.732 | 0.508 | 0.523 | -0.125 | 0.638 | 0.845 | 0.495 | 0.431 | 0.336 | 0.498 | 1.15 | 0.35 | 1.45 |
| CCTTACGGGTCACCCCAGGTTATAGCATCGGAGT | 5.74 | 6.63 | 1.25 | 4.43 | -0.027 | 5.01 | 4.23 | 4.51 | 1.22 | 3.1 | 1.58 | 3.6 | 0.299 | -0.0802 | 2.12 | 5.4 | 0.158 | 4.43 | 0.572 | 3.79 |
| GCTTACGGGTCAAACGTTATAGCATGAATAGAAT | 6.35 | 4.13 | -0.166 | 4.02 | 0.282 | 5.72 | 6.02 | 6.15 | 2.96 | 5.31 | 4.87 | 4.1 | 1.95 | 1.38 | 1.25 | 3.37 | -0.15 | 4.41 | 0.0211 | 3.76 |
| ATATGTAGGTTAGCTGGGCTCATTCAGACTAGGC | -0.0917 | -0.146 | -0.339 | -0.294 | -0.171 | 1.98 | 2.71 | 2.34 | 0.752 | 1.5 | 6.55 | 5.57 | 1.42 | 1.63 | 0.611 | -0.0149 | -0.367 | 0.11 | 0.493 | 0.456 |
| TTACCAAGGGGAAAGGTCGTTGATGCACGCCTTG | 1.39 | 1.85 | -0.0678 | 1.81 | -0.739 | 3.79 | 5.27 | 6.57 | 4.47 | 6.82 | 0.296 | 2.61 | 0.358 | 0.0839 | 1.27 | 2.44 | 0.149 | 2.73 | -0.553 | 1.77 |
| TCTGCTAGGTCAACAATGGTCAGCTAATCTGCTA | 3.1 | 3.67 | -0.0289 | 2.16 | 0.366 | 3.29 | 2.13 | 3 | 2.07 | 2.54 | 4.05 | 4.05 | 0.64 | 0.264 | 1.23 | 1.94 | -0.276 | 2.29 | -0.189 | 4.11 |
| CTACCAAGGTGAACAAGGTCCTTGATTACTATTC | 0.682 | 0.376 | -0.214 | 0.744 | -0.587 | 1.57 | 0.578 | 0.855 | -0.122 | 0.296 | 2.33 | 2.45 | 0.391 | -0.0815 | 0.182 | 0.728 | 0.218 | 0.944 | -0.035 | 1.64 |
| AGTCAAAGTTCACTAGTTAACGTAAGATTCAGCT | 5.06 | 5.13 | 2.97 | 2.92 | 1.03 | 4.06 | 5.33 | 5.73 | 2.56 | 4.89 | 0.662 | 2.31 | 1.15 | 0.981 | 2.52 | 4.28 | 3.24 | 2.94 | 1.15 | 4.76 |
| AGAATGAGTTTACCAAAGATCAGGGAAACGCTTG | -0.512 | 2.97 | -0.355 | -0.0367 | -0.632 | 0.0717 | 0.658 | 0.55 | 0.448 | 0.452 | -0.401 | -0.237 | 0.734 | -0.0652 | -0.566 | 0.296 | 0.241 | -0.198 | -0.325 | 0.347 |
| TCTCGGAGCACACGAAGGTCAGAGCTTTCCAGAG | 0.286 | 0.742 | -0.215 | 0.706 | -1.73 | 1.7 | 0.118 | 1.06 | 1.04 | 0.995 | 0.43 | 0.198 | -0.909 | -1.03 | 0.396 | 1.12 | -1.04 | 1.49 | -1.5 | 2.39 |
| ACAGACAGGTGATGTAGGTAACTCAGGCTATCAT | -0.0766 | -0.183 | -0.0278 | -0.28 | -0.53 | 0.633 | 0.673 | -0.0404 | -0.31 | -0.171 | 1.26 | 2.15 | 0.582 | 0.742 | -0.119 | -0.31 | 0.148 | -0.0493 | 0.492 | 0.149 |
| CGAACTAGGTCAAGAACAGTGAATCTCCGCACGC | 2.92 | 1.9 | 0.155 | 1.35 | 0.0467 | 4.39 | 6.53 | 6.17 | 2.93 | 5.49 | 8.01 | 8.06 | 0.866 | 0.438 | 1.15 | 0.968 | -0.254 | 1.69 | 0.13 | 3.69 |
| TCATAAAGGTAAACAGGTGAAAGTCCGTAAGTTA | 1.21 | 1.53 | 0.0462 | 1.44 | -0.2 | 2.83 | 2.29 | 3.47 | 4.28 | 3.89 | 3.73 | 2.72 | 0.109 | 0.863 | 1.24 | 1.22 | 0.86 | 1.89 | 1.6 | 1.65 |

Source: the supplement of paper PMC6555819
